Assay results as given in article PMC12864922, “TDP-43 directly inhibits mRNA accumulation in neurites through modulation of mRNA stability”.
Over roughly 9,900 sequences, “r (bound/input frequency ratio)” has its median near 0.7; the highest 2% begin near 6.5. The full list was thinned out, with the highest values kept by preference.

B1: ENSMUSG00000029636.13|Wasf3 (ssRNA)
RNA: GGGAGUUCUACAGUCCGACGAUCGCUUCGAUAUCCGCAUGCUAGUUUGAUGAGAAUGACUGGUCUGACUGAGGCACAAGGGCCAGGCGACCAGUGGACAGCCAGGGCCCCAUAUGCAAGUGUGUUAGGAGCUCCUGUGCUCUCUGCACCCUCACAGUGGUAUUUCCCUGUAGCUUUAGUCCCUUUUGUAUUAACAGUGUGAUUUGCUUCUGCACAUCCUUCUGGAUUUGUUGAGUAUUUACUGUGUAAUACUUAAGUGCCACAGAACACAGCACACCGUGCUGCACACCAGGAAACUCGCAGUCUCUUGCGGUCGCACUAGUGUGGAAUUCUCGGGUGUCAAGG
B2: ENSMUSG00000061578.1299|Ksr2 (ssRNA)
RNA: GGGAGUUCUACAGUCCGACGAUCGCUUCGAUAUCCGCAUGCUACGUGUUGCUGGGUCCCAGGGGAUUGGCUGUAGUUAAUUAAAAGCACCUGUCUCUGUCAUCUCUGCACCCAACUGAAUCUCCCACCCUCAAGUGUACCUCUCAGGAUAUCCCCAGGCACACGAAGAUGGAAUGGAAAGCCAGUGGGUAUCUCCCACCCACUUAGAUGCUGAUGGCCUGGGACUAUAAACAGGGACAGUUGGGUCUCCUAAGGAAUAGCUUCCAGGUCCAGGAUGCUGGCAUCUCCCAGAGAGAACUCCAUCCUCUUGCGGUCGCACUAGUGUGGAAUUCUCGGGUGUCAAGG
B3: ENSMUSG00000090935.112|Synj2bp (ssRNA)
RNA: GGGAGUUCUACAGUCCGACGAUCGCUUCGAUAUCCGCAUGCUAGUUCCUGUAGCUAUGGUGCUGCUACCAGUGUUUGCCCUCACCAUGGUAGCAGUUUGGGCCUUCGUGAGAUACCGAAAGCAGCUUUGAAAUGCUUGCUGUCUUCCAGUGUGUCCAAUGAACUCUCUCUCUCACUCACCAUCUCUGACAUCCUCCCAUAUUCUUUCUCCUCCACAUAGCCAAUACAAGAUUUAAAGUGACUGCUUAUCACCCAAAACCCUGCUAUUCAAAAUCUCCUAUUCUAAUGGAAGAGUACAGGGGUUCUCUUGCGGUCGCACUAGUGUGGAAUUCUCGGGUGUCAAGG
B4: ENSMUSG00000034801.219|Sos2|230:238 (ssRNA)
RNA: GGGAGUUCUACAGUCCGACGAUCGCUUCGAUAUCCGCAUGCUAUCUGCUAUUUGACUAAUUUGUAAGUCUGGAACAAAAGUGUCUUAUGGCAUAAGAACCAACUGCCAUUGUCAAACCUAUUAACUGUCUUUAAUCUCGUGUUAACUGAAAUUUUUGAAAAGUUUUUCCAGAUUAGUAAUAUUUAAACAGAAAAUACUUUAAAAAGCUUUAUUAAAUUUUUUAAUCAGGAUAAAGCUUUGCCAUUUGGAUACUAUCAUUCAAAGUGAUCAAGCAUACAUACUUAUGCUGAUAGUGCAGUAGCACUCUUGCGGUCGCACUAGUGUGGAAUUCUCGGGUGUCAAGG
B5: ENSMUSG00000028439.106|Fam219a|156:160 (ssRNA)
RNA: GGGAGUUCUACAGUCCGACGAUCGCUUCGAUAUCCGCAUGCUACCCUCAUCUCCAGAUGGGAAGCCUGGCAGCGCUGUCCAAAGGGAUACUGUCUCUCCAUUAGAUAACUCCUUCCACUGUCUCCCUCCCCCGCUUUCUUACUUUCUGAGGGUUGGGAAGGUAAGAUGGGCCUUAGAGAGAAGCCAGGUUUGGGGAUGCAUACACCUGUUCUCACCGGUCUCUAACCAGUGCAUCUGUCUCUCUGCCUCAUCCCCACACCGCCCUGCCACCCCCAGUCUUCUGUCUAUUGGUUCCAGGCUGGACUCUUGCGGUCGCACUAGUGUGGAAUUCUCGGGUGUCAAGG
B6: ENSMUSG00000061578.55|Ksr2 (ssRNA)
RNA: GGGAGUUCUACAGUCCGACGAUCGCUUCGAUAUCCGCAUGCUACACGCUGGACCAGUGUGUGCGCAUGUGUCUACACAUGGACAGGGCCAACUGCUAUCCUUCUGCCUGGACGAGCCAGCUGUGGAGUGUCCCAGCUGUGCUAUCCUGGAACACAGAACCAGGAUGGAACCAGAAACAAUACACCUGCUCCGUUGUCAAGGCUUCUAGGCCAAGGUCAGGGUAGGGAGGUGGGGUGGGUUAAACUUGCAAACAUCUGAUUUUAGAGGUCCCAUUCCAAGAUGGAAGUCACCGGUUGCCGCUGACUCUUGCGGUCGCACUAGUGUGGAAUUCUCGGGUGUCAAGG
B7: ENSMUSG00000031028.274|Tub (ssRNA)
RNA: GGGAGUUCUACAGUCCGACGAUCGCUUCGAUAUCCGCAUGCUAAAAAAGUAGAGUCAUGUAGAGUCAUGCUUUGAAUAUGUGGGUCAUGCUUUAGAUAUGAAGAGGCUAUGCAGGUAAGGAGGCUGGAUUGAUGUAAAUGGAAGUAGUACUUUAAGAAAGCUCUAGAUUUCCCAGGUUGGACACUCGACGAAAGGCACACCUGCUGCAGCAGGUUCUGACACACCUGAGCCAUACAUUGCCAUCAGAGAACCCUCAGCGAGGUAGCCUUUGUUUACAGUCUAGUUUCUAGAGGGCAGUAGGACCUCUUGCGGUCGCACUAGUGUGGAAUUCUCGGGUGUCAAGG
B8: ENSMUSG00000031028.129|Tub|126:130;202:207 (ssRNA)
RNA: GGGAGUUCUACAGUCCGACGAUCGCUUCGAUAUCCGCAUGCUACCAAAUAUCUGAGUGGAUGGGGAUGAUAGGAGUCAUCCAGUAGACUCCCUACAUCAGGGCUCUCAGCAGCCCCAGCACAACACCUAUGACACACACACAGGAUCUAGGUCACCAUUCAAGUAAUGCAUACCUUCAGGAAGAAUGUCCUCUCUGGGAAGACUCAGCUCCCAUUAUUGCCAGCAUGCCAUGAUCAGUGAGGGCACACACCCAUGCUUAGGGGGAUGGCGCAGGGUGAGGGGAGCAGAGGAUAUUUUAGGGCCCUCUUGCGGUCGCACUAGUGUGGAAUUCUCGGGUGUCAAGG
B9: ENSMUSG00000004113.208|Cacna1b|46:50;236:240 (ssRNA)
RNA: GGGAGUUCUACAGUCCGACGAUCGCUUCGAUAUCCGCAUGCUACAUCGGGUGGAUUGGGUGGGAGCUGCUCAGAGCAGCACGGGGGCUACACACUUAGGGACAUUGACAGUGUCCAUCAGCAUGUCAGAGAAGCAGCUGUAGUGCCCGUGUUUCUCCCUGAGUCAUGGGUUCUGAAGAAGCCAGAGCGGCACAAUGCGUGCUUGCAUGAGGCACUUUCAGCCUUUUUAAAUCUGACUCUCAGGGAUGGGAUGCCUGCCAAGUAGGGUGUAAUCUCUGUACACAUUUUAAAACAACAACAACAACUCUUGCGGUCGCACUAGUGUGGAAUUCUCGGGUGUCAAGG
B10: ENSMUSG00000022095.101|Fam160b2 (ssRNA)
RNA: GGGAGUUCUACAGUCCGACGAUCGCUUCGAUAUCCGCAUGCUAUGCUCUACCCUCCUGGAGGCUGUUGCAAAAUUCCCAACUGCCUCCUGGCAGAGGCCCAAAGUAUGCUCUGCGCCCAGGCGGGGGCAGCUGCUAACAAGAGCCCUGGCGCAGCUGCAGCCAGGGCAGGCGAGAGCCUUGGAGCUGGGUGCCAGGCUCCAGCUCCAGCUCCAGCUGGUUCCUCUCUGGCGCCUUCUGAACCCGUCUCAGCAAGUCCGAAACACCUGGGCAGAGAGGUCAUUGACCAGGGAUGGGGGCCCUUGCUCUUGCGGUCGCACUAGUGUGGAAUUCUCGGGUGUCAAGG
B11: ENSMUSG00000028439.161|Fam219a (ssRNA)
RNA: GGGAGUUCUACAGUCCGACGAUCGCUUCGAUAUCCGCAUGCUAUUCCAGAAAGGCUCUUCAAGAGCAAGCUUAAGGAAAUACAGUGAGCCAAGUGGCUGUAUGAUAUGGUAUGGUAUGGUAUGGUAUGGUAUGGUAUGGUAUGCACAUGUGUGUGCAUGUGUGUGUGCCUGUGUGUGUGCGUGUGCGUGUGUGUAUGUGUGUGCGUGUGUGUGUGUGUGUGUUGUACCCGAGUGUGUGUUGAGCCUAUCUGUCCAGGGAACCAGAUUGGUGUCCGAGAUGAGGAAAUGGCUGUGGCCUGGGAACUCUUGCGGUCGCACUAGUGUGGAAUUCUCGGGUGUCAAGG
B12: ENSMUSG00000028439.159|Fam219a (ssRNA)
RNA: GGGAGUUCUACAGUCCGACGAUCGCUUCGAUAUCCGCAUGCUACAGGAGCCAGGCUUCCAGAAAGGCUCUUCAAGAGCAAGCUUAAGGAAAUACAGUGAGCCAAGUGGCUGUAUGAUAUGGUAUGGUAUGGUAUGGUAUGGUAUGGUAUGGUAUGCACAUGUGUGUGCAUGUGUGUGUGCCUGUGUGUGUGCGUGUGCGUGUGUGUAUGUGUGUGCGUGUGUGUGUGUGUGUGUUGUACCCGAGUGUGUGUUGAGCCUAUCUGUCCAGGGAACCAGAUUGGUGUCCGAGAUGAGGAAAUGGCUCUCUUGCGGUCGCACUAGUGUGGAAUUCUCGGGUGUCAAGG
B13: ENSMUSG00000028439.160|Fam219a (ssRNA)
RNA: GGGAGUUCUACAGUCCGACGAUCGCUUCGAUAUCCGCAUGCUACCAGGCUUCCAGAAAGGCUCUUCAAGAGCAAGCUUAAGGAAAUACAGUGAGCCAAGUGGCUGUAUGAUAUGGUAUGGUAUGGUAUGGUAUGGUAUGGUAUGGUAUGCACAUGUGUGUGCAUGUGUGUGUGCCUGUGUGUGUGCGUGUGCGUGUGUGUAUGUGUGUGCGUGUGUGUGUGUGUGUGUUGUACCCGAGUGUGUGUUGAGCCUAUCUGUCCAGGGAACCAGAUUGGUGUCCGAGAUGAGGAAAUGGCUGUGGCCCUCUUGCGGUCGCACUAGUGUGGAAUUCUCGGGUGUCAAGG
B14: ENSMUSG00000028439.158|Fam219a (ssRNA)
RNA: GGGAGUUCUACAGUCCGACGAUCGCUUCGAUAUCCGCAUGCUAAAAGUCCAGGAGCCAGGCUUCCAGAAAGGCUCUUCAAGAGCAAGCUUAAGGAAAUACAGUGAGCCAAGUGGCUGUAUGAUAUGGUAUGGUAUGGUAUGGUAUGGUAUGGUAUGGUAUGCACAUGUGUGUGCAUGUGUGUGUGCCUGUGUGUGUGCGUGUGCGUGUGUGUAUGUGUGUGCGUGUGUGUGUGUGUGUGUUGUACCCGAGUGUGUGUUGAGCCUAUCUGUCCAGGGAACCAGAUUGGUGUCCGAGAUGAGGAACUCUUGCGGUCGCACUAGUGUGGAAUUCUCGGGUGUCAAGG
B15: ENSMUSG00000028439.162|Fam219a (ssRNA)
RNA: GGGAGUUCUACAGUCCGACGAUCGCUUCGAUAUCCGCAUGCUAAAAGGCUCUUCAAGAGCAAGCUUAAGGAAAUACAGUGAGCCAAGUGGCUGUAUGAUAUGGUAUGGUAUGGUAUGGUAUGGUAUGGUAUGGUAUGCACAUGUGUGUGCAUGUGUGUGUGCCUGUGUGUGUGCGUGUGCGUGUGUGUAUGUGUGUGCGUGUGUGUGUGUGUGUGUUGUACCCGAGUGUGUGUUGAGCCUAUCUGUCCAGGGAACCAGAUUGGUGUCCGAGAUGAGGAAAUGGCUGUGGCCUGGGAAAUCAGUCUCUUGCGGUCGCACUAGUGUGGAAUUCUCGGGUGUCAAGG

target: TDP-43 (Homo sapiens, UniProt Q13148 1-414); test: RNA Bind-n-Seq with designed 260-mer pool; 25 mM Tris-HCl, 150 mM KCl, 3 mM MgCl2, BSA (printed 500 mg/mL), 20 units/mL SUPERase IN; pH not stated; 500 nM RNA pool, 1 h, 4 C; TDP-43 5, 50, 500 nM; high values mean tight binding; conditions: protein: recombinant; tags: SBP (GST cleaved off with PreScission; pGEX-GST-SBP)
Sequence (Q13148 whole entry): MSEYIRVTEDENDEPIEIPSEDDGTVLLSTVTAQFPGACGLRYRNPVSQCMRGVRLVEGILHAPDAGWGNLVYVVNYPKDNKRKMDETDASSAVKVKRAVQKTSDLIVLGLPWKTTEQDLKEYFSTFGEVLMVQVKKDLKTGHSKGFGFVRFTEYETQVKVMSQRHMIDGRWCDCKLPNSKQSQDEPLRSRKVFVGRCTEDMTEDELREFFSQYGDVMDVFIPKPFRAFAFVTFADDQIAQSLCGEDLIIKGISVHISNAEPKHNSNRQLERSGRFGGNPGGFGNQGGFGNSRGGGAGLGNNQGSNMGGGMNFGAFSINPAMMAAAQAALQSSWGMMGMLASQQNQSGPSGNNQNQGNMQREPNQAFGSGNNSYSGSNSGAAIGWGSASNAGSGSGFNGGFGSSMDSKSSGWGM
Outline: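 An in vitro-transcribed pool of 260-nt 3′ UTR oligos (500 nM) was incubated for 1 h at 4 °C with recombinant SBP-tagged TDP-43 at 5, 50 or 500 nM held on streptavidin beads. The buffer contained 25 mM Tris-HCl, 150 mM KCl, 3 mM MgCl2, BSA and SUPERase IN. Biotin-eluted bound RNA was sequenced, and binding, R, is each oligo's normalized read abundance in the bound sample over that in input.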

Going from B1 to B2, the binding signal falls from 0.391 R (bound/input frequency ratio) to 0.299 R (bound/input frequency ratio).

Going from B3 to B4, the binding signal falls from 2.02 R (bound/input frequency ratio) to 0.0202 R (bound/input frequency ratio).

First: B5
Second: B6
The binding signal of the first is lower: 0.353 R (bound/input frequency ratio) for the first, 0.378 R (bound/input frequency ratio) for the second.

Going from B7 to B8, the binding signal falls from 0.687 R (bound/input frequency ratio) to 0.668 R (bound/input frequency ratio).

Compared with B9, B10 is lower in binding signal: 0.881 R (bound/input frequency ratio) for the first, 0.743 R (bound/input frequency ratio) for the second.

Compared with B11, B12 is lower in binding signal: 8.09 R (bound/input frequency ratio) for the first, 7.39 R (bound/input frequency ratio) for the second.

Compared with B13, B14 is lower in binding signal: 6.51 R (bound/input frequency ratio) for the first, 6.13 R (bound/input frequency ratio) for the second.

With B15 the binding signal was 8.11 R (bound/input frequency ratio).
